Screens (PubChem BioAssay)
Only some compounds are listed: those with a hit (about 0.4% of all), similar ones and a draw of the others.
FMDV Renilla – shows antiviral activity in FMDV Renilla assay; FMDV replicon cells, Renilla luciferase signal; Potency, µM (series often up to 57.5 µM), most hits filed as inhibitors; 120,000 compounds, 0.32% hits; also: nearly all actives have a fitted effect of over 55% in size
FMDV FLuc – FMDV antiviral activity by firefly signal | Potency, µM (titrated, usually from 57.5 µM), most hits filed as inhibitors | FMDV antiviral cell assay, firefly luciferase signal | 120,000 compounds, 0.23% hits; also: nearly all actives have a fitted effect of over 60% in size
Numbers stand for hits; 0 = inactive; ? = inconclusive; [ ] = another dose, or the depositor's remark. Calls follow the shape of the full dose curve.

SMILES | FMDV Renilla | FMDV FLuc
COc1ccc(NC(=O)CCc2c(C)nc3cc(-c4cccc(F)c4)nn3c2C)cc1Cl | 0 | 28.2µM
O=C(Nc1ccccc1NS(=O)(=O)c1cccs1)c1ccc(Cl)cc1[N+](=O)[O-] | 0 | 0
O=C(c1cccs1)c1cn(CCOc2ccccc2F)c2ccccc12 | 0 | 0
COc1ccccc1NC(=O)c1ccc(-c2nc(COc3ccc(C)cc3)c(C)o2)cc1 | 25.1µM | ?
Cc1ccc(C)c(NC(CC(=O)c2ccccc2)C(=O)O)c1 (centres undefined) | 0 | 0
CN1CCN(c2ccc(NC(=O)c3cnc4ccccc4n3)cc2)CC1 | 0 | 0
NC(=O)C1CCN(C(=O)c2cc(-c3ccc(-c4ccccc4)cc3)nc3ccccc23)CC1 | 0 | 0
CC(C)COc1ccccc1C1CC(=O)Nc2cc3c(cc21)OCO3 (centres undefined) | 12.6µM | ?
Cc1ccc(CN(C)CC(=O)NC(=O)NCc2ccco2)cc1 | 0 | 0
COc1ccc(C(NC(=O)CNc2ccccc2C(N)=O)C2CC2)cc1 (centres undefined) | 0 | 0
CC(C(=O)Nc1sc2c(c1C#N)CCCCC2)n1cnc2c1c(=O)n(C)c(=O)n2C (centres undefined) | 14.1µM | ?
Cc1ccc(C(=O)/C=C/c2ccccc2C)o1 | 0 | 0
O=C(NC1CCCC1)c1ccc2c(c1)N(Cc1ccc(F)cc1)C(=O)c1ccccc1S2 | 0 | 0
Cc1cc(C(=O)NNC(=S)NC(=O)c2ccccc2)cs1 | 0 | 0
CCCCS(=O)(=O)c1oc(-c2ccc(F)cc2)nc1S(=O)(=O)c1ccccc1 | 0 | 28µM
COc1ccc2cnn(CC(=O)Nc3ccc(Cl)cc3Cl)c(=O)c2c1OC | 0 | 0
O=C(Nc1ccccn1)c1ccc(C2SCCCS2)cc1 | 0 | 12.6µM
Cc1ccc2oc(C(=O)N3CCC(c4nc5ccccc5s4)CC3)c(C)c2c1 | 0 | 0
COC(=O)c1cccc(S(=O)(=O)Oc2ccc3ccc(=O)oc3c2)c1 | 0[1.06 µM] | 0
Cc1cccc(Nc2nc(C(=O)N3CCC(C)CC3)cs2)c1 | 12.6µM | 25.1µM
CC1(C)CC(=O)C2=C(C1)Nc1[nH]n(-c3ccccc3)c(=O)c1C2c1ccc(F)cc1 (centres undefined) | 0 | 0
Cc1ccc([N+](=O)[O-])[c]2c1[O][Hg]2 | ? | 2.8µM
COc1ccc(C)cc1NC(=O)Cn1c(=O)oc2cc(S(=O)(=O)N3CCCCCC3)ccc21 | 0 | 0
O=C(/C=C/c1ccc(Cl)c(Cl)c1)c1ccccc1OC(F)F | 0 | 0
COc1ccc(C2CC(=O)Nc3cc4c(cc32)OCO4)c(OC)c1 (centres undefined) | 0 | 0
SMILES | FMDV Renilla | FMDV FLuc
CCN1C(=O)COc2ccc(-c3nc(NC(=O)c4ccccc4)sc3C)cc21 | 10µM | 14.1µM
CC1CCN(S(=O)(=O)c2cc3cc(F)ccc3oc2=O)CC1 | 0 | 0
Cc1ccn2cc(-c3ccc(NS(=O)(=O)c4ccc5c(c4)OCCO5)cc3)nc2n1 | 0 | 0
Cc1cc(C)c2c(CC(=O)Nc3c(C)cccc3C)coc2c1 | 0 | 0
COc1ccc(CNC(=O)c2nccnc2N)cc1 | 0 | 0
Cc1ccc(NS(=O)(=O)c2ccc(-c3cnc(C4CC4)o3)cc2)cc1F | 0 | 0
Cc1ccc(OCn2ccc(C(=O)NCc3c(C)nn(C)c3C)n2)c(C)c1 | 10µM | 12.6µM
O=C(Cc1cccc(F)c1)NCc1ccnc(OCc2ccccc2)c1 | 0 | 0
CC(C)S(=O)(=O)c1oc(-c2ccc(F)cc2)nc1S(=O)(=O)c1ccccc1 | 0 | ?
CCC(C)NC(=O)c1ccc(N(C)C2CCCCC2)cc1 (centres undefined) | 0[1.06 µM] | 0
O=S(=O)(c1ccccc1)c1nc(-c2cccs2)oc1N1CCCCC1 | 0 | 0
COc1ccc(C(=O)Nc2ccc3c(c2)N(C2CCCC2)C(=O)c2ccccc2S3)cc1OC | 10µM | ?
O=C(NCc1cccs1)c1nn(-c2ccccc2Cl)nc1CO | 0 | ?
CCCCOc1ccc(C(=O)NCCS(=O)(=O)N2CCN(c3ccccc3OC)CC2)cc1 | ? | 17.8µM
CCOC(=O)Cn1nc(C)c(NC(=O)COc2ccccc2)c1C | 0 | 0
O=C(O)C/C(=C/c1ccc(-c2ccccc2)cc1)c1nc2ccccc2s1 | 0[1.06 µM] | 0
Cc1ccc(C(=O)N2CCC(c3nc4cc(C(F)(F)F)ccc4s3)CC2)cn1 | 14.1µM | ?
C=CCNc1oc(/C=C/c2cc(OC)c(OC)c(OC)c2)nc1C#N | 0 | 0
CC(C)(C)c1cc(-c2nc3ccccc3[nH]2)n[nH]1 | 0 | 2.82µM
N=C(N)c1ccc(OCc2ccncc2)cc1 | 0 | 0
CCNC(=O)NC(=O)C(C)Oc1ccc(C(=O)c2ccc(Cl)cc2)cc1 (centres undefined) | ? | 12.6µM
COCCOc1ccc(C(=O)/C=C/c2cc(OC)c(OC)c(OC)c2)cc1 | 28.2µM | ?
CCC(=O)Nc1nnc(SCc2cc(=O)c3cc(C)ccc3[nH]2)s1 | 0 | 0
Cc1cc(NCc2ccccc2Cl)n2cnnc2n1 | 15.8µM | ?
CC1C(=O)Nc2ccc(-c3csc(NC4CCCC4)n3)cc21 (centres undefined) | 0 | 0
SMILES | FMDV Renilla | FMDV FLuc
COc1ccc2[nH]cc(CCNC(=O)CCNc3nc(Cl)nc4nc[nH]c34)c2c1 | 0 | 0
Cc1nc2ccccc2c(=O)n1-c1ccc(NC(=O)c2ccc([N+](=O)[O-])cc2)cc1 | 2.82µM | ?
CC(C)CCC(CC(C)O)C(=O)NN (centres undefined) | 0 | 0
CCN1C(=O)c2ccccc2Sc2ccc(NC(=O)Cc3ccc(OC)c(OC)c3)cc21 | 0 | 0
CNc1oc(-c2ccccc2OC)nc1S(=O)(=O)c1ccc2c(c1)OCCO2 | 0 | 0
Cc1cc(=O)oc2cc(NC(=O)Cc3c(Cl)cccc3Cl)ccc12 | 0 | 0
C[N+](CCOCc1ccccc1)(CCOCc1ccccc1)CCOCc1ccccc1 | 28.2µM | ?
Nc1ccc2c(c1)CCC(=O)N2 | 0 | 0
CC(=O)c1cn(CCOc2ccccc2F)c2ccccc12 | 8.91µM | ?
O=C(Cn1c(=O)oc2cc(S(=O)(=O)N3CCCCCC3)ccc21)NCc1ccccc1Cl | ? | 28µM
COc1ccc(CNc2cc(-c3ccc(OC)cc3)nc3nncn23)cc1 | 0 | 0
O=C(OCc1nnnn1-c1ccccc1)C1(c2ccc(Cl)cc2)CCC1 | 0 | 0
CCCOc1ccc(NC(=O)C(C)Oc2cc(C)cc(C)c2)c2cccnc12 (centres undefined) | 0 | 0
Cc1ccc(C)c(/C=C/C(=O)c2cccc([N+](=O)[O-])c2)c1 | 0 | 0
Cc1oc2cc(OC(=O)c3ccco3)ccc2c(=O)c1-c1ccc(Br)cc1 | 0 | 0
O=C(Nc1nc(-c2ccc(Br)s2)cs1)C1CC1 | 0 | 0
COc1ccc(NC(=O)C(C)Nc2ccc3oc(C)nc3c2)cc1OC (centres undefined) | 0 | 0
COc1ccc(NC(=O)CCn2cnc3onc(-c4ccc(F)cc4)c3c2=O)cc1OC | 3.98µM | ?
Cn1c(=O)c2c(nc(Br)n2CC(=O)c2ccc(F)cc2)n(C)c1=O | 0 | 0
O=C(Nc1ccccc1C(F)(F)F)c1cc2ccccn2n1 | 0 | 0
COc1cc(Cl)c(C)cc1NC(=O)CCn1cnc2onc(-c3ccc(F)cc3)c2c1=O | 0 | 0
COc1cccc(CNC(=O)Cn2ccc3cc(S(=O)(=O)N4CCCC4)ccc32)c1OC | 0 | 0
COc1ccc(NC(=O)COc2c(C)cccc2C)c2cccnc12 | 0 | 0
O=C(COc1ccc2c(=O)c(-c3ccc(Cl)cc3)coc2c1)Nc1nccs1 | 0 | 0
CCCn1nc(C(=O)Nc2ncc(Cc3cccc(Cl)c3)s2)ccc1=O | ? | 28µM
CCOc1ccccc1CNCc1c(C(=O)O)n(Cc2ccccc2)c2cc(OC)ccc12 | 0 | 0
